Measured values taken from PubChem BioAssay (NCI).
The panel holds about 83,000 compounds, 20% with a hit somewhere; the sample as a whole holds those more often.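 Percent growth is the endpoint: 0 to 100 indicates growth inhibition (40 means 60% inhibition), 0 means no net growth, and negative values indicate cell death.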 Unmarked numbers belong to inactive results. Active and inactive are the calls of the source. How the source made its calls: active means growth percent below 10; inactive means the rest.

What was measured:
Experiment in all cases: NCI-60 one-dose screen, 48 h (100 = growth as untreated, 0 = no growth, -100 = all killed)
Conditions in all cases: 10 µM unless noted
DU-145 prostate = tested on: DU-145 prostate
K-562 leukemia = tested on: K-562 leukemia
MALME-3M melanoma = tested on: MALME-3M melanoma
MDA-MB-231 breast = tested on: MDA-MB-231 breast
RXF 393 renal = tested on: RXF 393 renal
SF-268 CNS = tested on: SF-268 CNS
SF-295 CNS = tested on: SF-295 CNS
SF-539 CNS = tested on: SF-539 CNS
UACC-257 melanoma = tested on: UACC-257 melanoma
M14 melanoma = tested on: M14 melanoma
HCT-15 colon = tested on: HCT-15 colon
HT29 colon = tested on: HT29 colon
SNB-75 CNS = tested on: SNB-75 CNS
SNB-19 CNS = tested on: SNB-19 CNS
U251 CNS = tested on: U251 CNS
PC-3 prostate = tested on: PC-3 prostate
SK-MEL-5 melanoma = tested on: SK-MEL-5 melanoma
UACC-62 melanoma = tested on: UACC-62 melanoma
LOX IMVI melanoma = tested on: LOX IMVI melanoma
SK-MEL-28 melanoma = tested on: SK-MEL-28 melanoma

Row | SMILES | growth (DU-145 prostate) | growth (K-562 leukemia) | growth (MALME-3M melanoma) | growth (MDA-MB-231 breast) | growth (RXF 393 renal) | growth (SF-268 CNS) | growth (SF-295 CNS) | growth (SF-539 CNS) | growth (UACC-257 melanoma) | growth (M14 melanoma) | growth (HCT-15 colon) | growth (HT29 colon) | growth (SNB-75 CNS) | growth (SNB-19 CNS) | growth (U251 CNS) | growth (PC-3 prostate) | growth (SK-MEL-5 melanoma) | growth (UACC-62 melanoma) | growth (LOX IMVI melanoma) | growth (SK-MEL-28 melanoma)
1 | COc1cc(/C=C/C(=O)c2ccc(-n3cc(CN4CCN(c5cc6c(cc5F)c(=O)c(C(=O)O)cn6C5CC5)CC4)nn3)cc2)cc(OC)c1OC | 92.3% | 60.7% | 87.7% | 66.4% | 55.7% | 77.2% | 81.9% | 82.5% | 90.1% | 88.1% | 90.6% | 99.2% | 85.7% | 76.7% | 68.4% | 84.7% | 79.7% | 72.8% | 55.7% | 92%
2 | COc1cc2c(cc1-c1c(C)noc1C)ncc1nc(C3CCOCC3)n(C3CCC(OC(F)F)CC3)c12 (stereo not given) | 73.2% | 47.6% | 44.1% | 36.2% | 59% | 64.9% | 53.5% | 56.6% | 47.7% | 54.6% | 33.2% | 25.9% | 12.9% | 75.3% | 75.8% | 44.8% | 27.2% | 25.4% | 24% | 71.1%
3 | CCCCCCCCCCCCCC[n+]1ccc2c(C)c3c(c(C)c2c1)c1cc(O)ccc1n3CC | -93.4% (active) | -55.7% (active) | -84.7% (active) | -74.6% (active) | -63.3% (active) | -82.7% (active) | -54.3% (active) | -83.9% (active) | -69.3% (active) | -86.7% (active) | 19.9% | 4.46% (active) | -59.9% (active) | -77.9% (active) | -89% (active) | -88% (active) | -89.9% (active) | -68.5% (active) | -70% (active) | -93.9% (active)
4 | C#CCOc1ccc(C2=NN(C)C3N=C(Cl)c4ncn(C)c4N23)cc1OCC#C (stereo not given) | 104% | 93.5% | 112% | 95.9% | 82.7% | 105% | 94.3% | 90% | 97.2% | 104% | 92.1% | 103% | 97.6% | 103% | 98.7% | 91.1% | 86.1% | 84.3% | 89.2% | 96.5%
5 | Oc1cccc2c1NCCC2 | 34.8% | 13.5% | -0.428% (active) | 6.35% (active) | 43.9% | 35.3% | 0.338% (active) | 26.4% | 12.4% | 31.4% | 21.4% | 79.5% | 0.864% (active) | 14.9% | 14.7% | 9.22% (active) | -51.2% (active) | 5.24% (active) | 16.4% | 49.5%
6 | Cc1c(Cl)cccc1NC(=O)c1sc2nc3c(cc2c1N)CCCC3 | 39.9% | 13.7% | 67.7% | 49.5% | 40% | 49.3% | 8.07% (active) | 4.43% (active) | 37.7% | 25.3% | 24.1% | 8.28% (active) | 29.6% | 32.6% | 21% | 42.1% | 31% | 17.3% | 39.1% | 68.6%
7 | COc1cc(OC)cc(C(=O)Nc2cnc(Nc3ccc(N4CCOCC4)nc3)nc2Oc2ccc(C(F)(F)F)cc2)c1 | 78.8% | 97% | 57.2% | 44% | 76.5% | 78.7% | 77% | 34% | 16.7% | 93.1% | 75.4% | 46.8% | -14.5% (active) | 44.1% | 65.6% | 71.4% | 93% | 76.3% | 69.7% | 98.9%
8 | FC(F)(F)c1cc(N2CCCCC2)nc(NCCCNc2ccnc3cc(Cl)ccc23)n1 | 81.8% | 11.2% | 72.7% | 87.9% | 59.7% | 70.3% | 51.1% | 74.8% | 53.3% | 70.9% | 53.2% | 26.8% | 71.9% | 82.2% | 67.4% | 45.4% | 27.1% | 61.9% | 65.8% | 76.7%
9 | COC(=O)c1c(C)nc(C)c2c1C(=O)C(Br)=C(NCCCCO)C2=O | 79.6% | 71% | -2.98% (active) | 75.1% | 77.7% | 76.3% | 72.1% | 89.5% | 45.6% | 46.9% | 49.8% | 19.5% | 97.7% | 75.3% | 72.1% | 62.5% | -53.4% (active) | 44.2% | 50.2% | 102%
10 | COc1ccc(-c2csc(NC(=O)CSc3nc(C)cc(=O)[nH]3)n2)cc1 | 106% | 104% | 110% | 91.7% | 128% | 96.4% | 99.3% | 101% | 101% | 107% | 102% | 107% | 95.9% | 89.3% | 102% | 94.9% | 96.7% | 87.7% | 96.3% | 106%
11 | O=C(OCC(O)(CO)C(=O)NC12CC3CC(CC(C3)C1)C2)c1ccc(Cl)cc1 (stereo not given) | 108% | 91.4% | 103% | 101% | 101% | 99.7% | 93.1% | 107% | 99.2% | 98.7% | 104% | 94.8% | 97.6% | 96.2% | 93.5% | 93.7% | 101% | 97.4% | 95.2% | 113%
12 | COc1ccc(-c2ccc(-c3ccc(C(=N)N)nc3)s2)cc1 | -91.5% (active) | -27% (active) | 87.7% | -79.8% (active) | 66.4% | -65.4% (active) | -81.2% (active) | -98.4% (active) | 84.6% | -56.6% (active) | -77% (active) | -43.1% (active) | 116% | 4.32% (active) | -51.9% (active) | -37.4% (active) | 70.8% | -94.2% (active) | -89% (active) | 93.8%
13 | CCOC(=O)c1c(C)n2c(=O)cc(C)c3c(OC(C)=O)c(OC(C)=O)cc1c32 | 67.3% | 22.3% | 75% | 86.7% | 73.8% | 49.6% | 94.8% | 72.1% | 108% | 83.2% | 41.2% | 102% | 74.1% | 72% | 50.9% | 59.2% | 50.3% | 76.2% | 42.4% | 64.7%
14 | O=C1Nc2ccccc2/C1=C/c1cccn1CCCCCCn1c2ccccc2c(=O)c2ccccc21 | 94% | 66.6% | 90.7% | 75.4% | 99.2% | 87% | 97.2% | 100% | 110% | 78.2% | 23% | 92.9% | 92.3% | 97.1% | 92.4% | 40.1% | 34.7% | 50.3% | 91.2% | 111%
15 | C#CCOc1cccc(Nc2c(Cl)c(CCl)nc3ccc(Oc4ccccc4)cc23)c1 | 43.8% | 15% | 68.4% | 33.2% | 78.6% | 18.8% | 88.7% | 80.7% | 90% | 47.7% | 12.3% | 7.96% (active) | 75.5% | 62.5% | 24.9% | 78% | 30.4% | 39.9% | -34.1% (active) | 65.4%
